Measured values from PubChem BioAssay (EPA / NIEHS).
Results filed as inconclusive are left out. Activity calls are given as the source filed them. Rule for the calls, unless noted: active = hit-call score of the fitted dose curve at least 0.9, where 1 is the maximum; inactive = score below 0.9.

Key:
[1] = ATG_TCF_b_cat_CIS: Attagene CIS-FACTORIAL HepG2 Assay for human T-Cell-Factor with beta-catenin (TCF/b-cat) (AID 2282965); settings: HepG2 TCF/beta-catenin cis-reporter transcription, actives raise or lower the signal
In short: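 Endogenous TCF/LEF activity read as reporter transcript level via RT-PCR and capillary electrophoresis fluorescence in transfected HepG2, 24 h exposure; gain or loss of signal fitted against DMSO controls.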

[2] = ATG_TAL_CIS: Attagene CIS-FACTORIAL HepG2 Assay for human TAL Basal Promoter (AID 2282966); settings: HepG2 Attagene cis-factorial TAL promoter reporter; actives raise or lower the signal;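 note: background control endpoint measuring basal TAL promoter reporter mRNA not a specific factor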
In short: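 HepG2, transient MRTU transfection, 24 h compound exposure; RNA → oligo(dT) RT → PCR → 6-FAM primer extension → HpaI digest → CE fluorescence. Bidirectional curve fit vs DMSO. Background-control readout.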

[3] = ATG_TGFb_CIS: Attagene CIS-FACTORIAL HepG2 Assay for human Transforming Growth Factor (TGF) (AID 2282967); settings: HepG2 Attagene CIS TGFb reporter, mRNA transcription; actives raise or lower the signal
In short: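 After a 24-hour incubation with compound, transfected HepG2 cells were lysed for RNA; reporter cDNA was amplified, fluorescently end-labeled and separated by CE. DMSO served as baseline for bidirectional fits.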

[4] = ATG_VDRE_CIS: Attagene CIS-FACTORIAL HepG2 Assay for human Vitamin D Receptor Element (VDRE) (AID 2282968); settings: HepG2 VDRE cis-reporter transcription, actives raise or lower the signal
In short: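 Readout is VDRE-driven reporter mRNA reflecting endogenous factor activity in human HepG2 cells, sampled 24 h post-dose. Quantification used labelled RT-PCR products separated by capillary electrophoresis; bidirectional analysis relative to DMSO.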

[5] = biological target: Estrogen receptor (Homo sapiens) (UniProt P03372); experiment: ATG_ERa_TRANS: Attagene TRANS-FACTORIAL HepG2 Assay for human Estrogen Receptor alpha (ERa) (AID 2282970; active = hit-call score of the fitted dose curve at least 0.9, where 1 is the maximum); settings: HepG2 Attagene TRANS ERa GAL4 reporter, mRNA
Estrogen receptor (Homo sapiens), sequence (P03372 whole entry, looked up, the tested form may be a part): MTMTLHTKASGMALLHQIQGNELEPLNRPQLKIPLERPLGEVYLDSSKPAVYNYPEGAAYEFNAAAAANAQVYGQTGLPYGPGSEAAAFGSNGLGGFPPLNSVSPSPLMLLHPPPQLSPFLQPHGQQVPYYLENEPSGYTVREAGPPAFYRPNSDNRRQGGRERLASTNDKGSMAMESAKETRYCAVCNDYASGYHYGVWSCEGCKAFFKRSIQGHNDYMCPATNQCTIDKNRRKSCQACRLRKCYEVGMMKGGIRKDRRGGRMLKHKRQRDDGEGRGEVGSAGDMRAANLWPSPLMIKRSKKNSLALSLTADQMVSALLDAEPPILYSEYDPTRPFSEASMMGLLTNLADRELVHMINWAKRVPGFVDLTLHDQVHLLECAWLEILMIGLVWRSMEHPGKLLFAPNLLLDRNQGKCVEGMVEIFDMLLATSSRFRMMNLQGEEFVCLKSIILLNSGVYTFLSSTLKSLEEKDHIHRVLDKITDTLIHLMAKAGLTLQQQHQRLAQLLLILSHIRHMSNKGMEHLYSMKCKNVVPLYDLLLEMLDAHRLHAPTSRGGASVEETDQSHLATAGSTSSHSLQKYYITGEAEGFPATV
In short: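 Reporter mRNA induction after 24 hours, detected by fluorescent RT-PCR and capillary electrophoresis, gives the read-out. Cells are HepG2 transiently transfected with GAL4-UAS reporter transcription units responding to chimeric NR-Gal4. Activity is taken as gain of signal over DMSO baseline.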

[6] = biological target: X-box-binding protein 1 (Homo sapiens) (UniProt P17861); experiment: ATG_Xbp1_CIS: Attagene CIS-FACTORIAL HepG2 Assay for human X-box Binding Protein 1 (XBP1) (AID 2282972); settings: HepG2 XBP1 cis-element reporter, Attagene multiplex; actives raise or lower the signal
X-box-binding protein 1 (Homo sapiens), sequence (P17861 whole entry, looked up): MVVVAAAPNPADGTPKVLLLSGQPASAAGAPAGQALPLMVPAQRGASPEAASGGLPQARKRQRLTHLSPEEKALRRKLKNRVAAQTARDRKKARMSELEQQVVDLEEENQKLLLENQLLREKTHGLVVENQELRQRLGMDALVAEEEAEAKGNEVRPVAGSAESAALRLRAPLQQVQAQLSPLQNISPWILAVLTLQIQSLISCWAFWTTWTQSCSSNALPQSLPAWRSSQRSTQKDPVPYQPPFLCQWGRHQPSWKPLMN
In short: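 Changes in reporter transcript abundance, read by RT-PCR and capillary electrophoresis, reflect endogenous transcription factor activity. Transfected HepG2 cells received compound for 24 hours; DMSO defined baseline for bidirectional analysis.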

[7] = biological target: Oxysterols receptor LXR-beta (Homo sapiens) (UniProt P55055); experiment: ATG_LXRb_TRANS: Attagene TRANS-FACTORIAL HepG2 Assay for human Liver X Receptor beta (LXRb) (AID 2282981; active = hit-call score of the fitted dose curve at least 0.9, where 1 is the maximum); settings: HepG2 Attagene TRANS GAL4-LXRb reporter, mRNA
Oxysterols receptor LXR-beta (Homo sapiens), sequence (P55055 whole entry, looked up, the tested form may be a part): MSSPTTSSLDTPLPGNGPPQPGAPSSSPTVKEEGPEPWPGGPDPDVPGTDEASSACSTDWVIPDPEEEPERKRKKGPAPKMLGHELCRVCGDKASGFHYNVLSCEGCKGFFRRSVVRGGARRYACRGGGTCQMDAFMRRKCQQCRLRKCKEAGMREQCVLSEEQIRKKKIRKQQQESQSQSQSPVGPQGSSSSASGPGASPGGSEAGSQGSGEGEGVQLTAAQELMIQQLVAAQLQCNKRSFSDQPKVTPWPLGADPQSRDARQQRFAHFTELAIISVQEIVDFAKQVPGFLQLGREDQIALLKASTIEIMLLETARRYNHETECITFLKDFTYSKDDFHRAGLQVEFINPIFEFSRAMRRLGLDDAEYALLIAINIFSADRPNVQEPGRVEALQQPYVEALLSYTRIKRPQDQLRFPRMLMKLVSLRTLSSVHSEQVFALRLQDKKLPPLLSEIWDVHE
In short: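 After 24 h chemical treatment of transfected HepG2 cells carrying exogenous NR-Gal4 chimeras, reporter mRNA was quantified by fluorescent RT-PCR and capillary electrophoresis; activity taken as increase over DMSO controls.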

[8] = biological target: Hepatocyte nuclear factor 4-alpha (Homo sapiens) (UniProt P41235); experiment: ATG_HNF4a_TRANS: Attagene TRANS-FACTORIAL HepG2 Assay for human Hepatocyte Nuclear Factor 4 alpha (HNF4a) (AID 2282982; active = hit-call score of the fitted dose curve at least 0.9, where 1 is the maximum); settings: HepG2 HNF4a transactivation reporter, mRNA readout
Hepatocyte nuclear factor 4-alpha (Homo sapiens), sequence (P41235 whole entry, looked up, the tested form may be a part): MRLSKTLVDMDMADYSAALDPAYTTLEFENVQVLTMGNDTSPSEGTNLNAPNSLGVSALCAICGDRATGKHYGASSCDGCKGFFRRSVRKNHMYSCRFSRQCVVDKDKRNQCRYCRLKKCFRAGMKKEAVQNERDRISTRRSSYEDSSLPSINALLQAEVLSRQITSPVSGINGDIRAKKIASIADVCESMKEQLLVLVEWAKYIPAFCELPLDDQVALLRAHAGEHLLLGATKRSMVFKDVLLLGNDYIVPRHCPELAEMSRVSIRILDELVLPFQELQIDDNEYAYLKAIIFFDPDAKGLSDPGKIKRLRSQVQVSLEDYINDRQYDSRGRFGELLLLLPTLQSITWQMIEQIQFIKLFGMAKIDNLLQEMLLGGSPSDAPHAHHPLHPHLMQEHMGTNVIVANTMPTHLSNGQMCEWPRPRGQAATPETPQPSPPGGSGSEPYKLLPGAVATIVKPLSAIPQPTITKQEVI
In short: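 Activity of an exogenous HNF4a–Gal4 fusion scored as induced GAL4-UAS reporter transcripts after 24 h chemical exposure of transfected human HepG2 cells. Read-out via RT-PCR with 6-FAM labelling and capillary electrophoresis; rise over DMSO baseline.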

[9] = ATG_M_06_TRANS: Attagene TRANS-FACTORIAL HepG2 Assay for M06 Transcription Factor (Internal Marker) (AID 2282983; active = hit-call score of the fitted dose curve at least 0.9, where 1 is the maximum); settings: HepG2 Attagene TRANS M06 internal marker reporter
In short: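 Read-out: fluorescent reporter cDNA fragments resolved by capillary electrophoresis after RT-PCR and HpaI cut. Source cells were HepG2 carrying transfected multi-reporter GAL4 constructs, dosed 24 h. Increase over DMSO control analysed.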

[10] = biological target: Transcriptional activator Myb (Homo sapiens) (UniProt P10242); experiment: ATG_Myb_CIS: Attagene CIS-FACTORIAL HepG2 Assay for human Myeloblastosis (Myb) Proto-Oncogene Transcription Factor (AID 2282986); settings: HepG2 Attagene CIS-FACTORIAL Myb reporter transcription; actives raise or lower the signal
Transcriptional activator Myb (Homo sapiens), sequence (P10242 whole entry, looked up): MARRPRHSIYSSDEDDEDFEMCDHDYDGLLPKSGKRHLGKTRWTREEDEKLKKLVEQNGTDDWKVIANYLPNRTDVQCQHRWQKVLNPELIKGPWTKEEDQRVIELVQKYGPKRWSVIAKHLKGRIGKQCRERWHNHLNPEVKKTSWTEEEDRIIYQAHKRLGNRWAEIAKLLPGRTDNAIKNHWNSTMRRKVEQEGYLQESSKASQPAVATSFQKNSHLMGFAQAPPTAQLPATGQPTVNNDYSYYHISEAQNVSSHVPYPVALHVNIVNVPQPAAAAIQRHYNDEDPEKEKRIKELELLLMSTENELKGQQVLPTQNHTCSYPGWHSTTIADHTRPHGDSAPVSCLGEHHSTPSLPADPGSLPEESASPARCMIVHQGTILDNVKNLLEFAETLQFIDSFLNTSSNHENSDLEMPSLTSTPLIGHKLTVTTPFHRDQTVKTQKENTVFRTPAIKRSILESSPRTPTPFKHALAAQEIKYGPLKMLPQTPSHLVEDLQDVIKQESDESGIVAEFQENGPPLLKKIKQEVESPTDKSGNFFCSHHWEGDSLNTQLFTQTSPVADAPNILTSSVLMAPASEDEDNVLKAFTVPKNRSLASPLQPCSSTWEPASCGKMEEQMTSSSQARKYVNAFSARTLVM
In short: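 Reporter transcript levels, quantified by fluorescent RT-PCR and capillary electrophoresis, serve as the read-out. Transfected HepG2 cells carrying cis-promoter reporter units are dosed for 24 hours, and curves are fitted bidirectionally against DMSO controls.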

[11] = biological target: Glucocorticoid receptor (Homo sapiens) (UniProt P04150); experiment: ATG_GR_TRANS: Attagene TRANS-FACTORIAL HepG2 Assay for human Glucocorticoid Receptor (GR) (AID 2282978; active = hit-call score of the fitted dose curve at least 0.9, where 1 is the maximum;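 note: activators score as hits since higher reporter transcript over DMSO is fitted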); settings: HepG2 Attagene TRANS GR reporter, mRNA transcription
Glucocorticoid receptor (Homo sapiens), sequence (P04150 whole entry, looked up, the tested form may be a part): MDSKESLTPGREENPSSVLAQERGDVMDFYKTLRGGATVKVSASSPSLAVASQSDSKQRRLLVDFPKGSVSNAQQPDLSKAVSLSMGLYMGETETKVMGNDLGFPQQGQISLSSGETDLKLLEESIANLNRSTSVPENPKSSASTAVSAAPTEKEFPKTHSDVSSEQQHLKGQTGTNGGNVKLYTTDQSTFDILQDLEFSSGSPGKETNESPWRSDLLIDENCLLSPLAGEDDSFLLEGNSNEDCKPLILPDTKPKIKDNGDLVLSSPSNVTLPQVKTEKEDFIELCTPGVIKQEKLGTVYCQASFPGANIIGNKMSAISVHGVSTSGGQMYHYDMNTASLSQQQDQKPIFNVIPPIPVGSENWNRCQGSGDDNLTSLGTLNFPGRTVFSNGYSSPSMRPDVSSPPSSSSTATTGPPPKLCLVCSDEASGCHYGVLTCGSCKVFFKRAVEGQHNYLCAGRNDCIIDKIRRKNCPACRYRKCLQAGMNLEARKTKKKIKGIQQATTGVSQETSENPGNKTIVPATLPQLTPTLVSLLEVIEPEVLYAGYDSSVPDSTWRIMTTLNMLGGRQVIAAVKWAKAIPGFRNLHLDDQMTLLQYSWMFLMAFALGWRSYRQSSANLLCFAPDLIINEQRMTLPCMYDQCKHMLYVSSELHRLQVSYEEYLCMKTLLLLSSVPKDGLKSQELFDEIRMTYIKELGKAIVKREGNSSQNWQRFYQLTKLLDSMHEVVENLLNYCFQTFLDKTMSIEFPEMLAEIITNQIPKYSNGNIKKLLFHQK
In short: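 Fluorescent capillary-electrophoresis quantitation of reporter mRNA is the readout, taken 24 h after dosing human HepG2 cells carrying transiently transfected GAL4-UAS reporter units activated by chimeric NR-GAL4 fusions; activity scored as induction over DMSO.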

[12] = biological target: Bile acid receptor (Homo sapiens) (UniProt Q96RI1); experiment: ATG_FXR_TRANS: Attagene TRANS-FACTORIAL HepG2 Assay for Farnesoid X Receptor (FXR) (AID 2282979; active = hit-call score of the fitted dose curve at least 0.9, where 1 is the maximum;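 note: hits raise reporter mRNA above DMSO so AC50 marks FXR activation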); settings: HepG2 Attagene TRANS FXR-GAL4 reporter transcription
Bile acid receptor (Homo sapiens), sequence (Q96RI1 whole entry, looked up, the tested form may be a part): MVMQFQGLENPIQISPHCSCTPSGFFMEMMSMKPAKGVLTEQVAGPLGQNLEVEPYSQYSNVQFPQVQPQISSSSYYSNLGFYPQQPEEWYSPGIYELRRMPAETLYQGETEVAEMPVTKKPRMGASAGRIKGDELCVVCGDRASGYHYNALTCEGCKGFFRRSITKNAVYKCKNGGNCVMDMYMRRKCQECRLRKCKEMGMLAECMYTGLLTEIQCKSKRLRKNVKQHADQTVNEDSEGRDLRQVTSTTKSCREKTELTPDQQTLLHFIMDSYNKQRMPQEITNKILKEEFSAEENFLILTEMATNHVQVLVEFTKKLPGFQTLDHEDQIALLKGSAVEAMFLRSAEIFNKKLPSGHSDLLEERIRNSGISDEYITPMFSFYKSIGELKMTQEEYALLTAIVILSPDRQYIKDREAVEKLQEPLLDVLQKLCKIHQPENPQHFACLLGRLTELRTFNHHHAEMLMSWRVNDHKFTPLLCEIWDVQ
In short: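 Read-out: fluorescent reporter transcripts quantified by capillary electrophoresis after RT-PCR of total RNA. Source cells were HepG2 transiently carrying chimeric NR-GAL4 plus GAL4-UAS reporter units, dosed 24 h. Activity fitted upward relative to DMSO baseline.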

[13] = biological target: Oxysterols receptor LXR-alpha (Homo sapiens) (UniProt Q13133); experiment: ATG_LXRa_TRANS: Attagene TRANS-FACTORIAL HepG2 Assay for human Liver X Receptor alpha (LXRa) (AID 2282980; active = hit-call score of the fitted dose curve at least 0.9, where 1 is the maximum); settings: HepG2 Attagene TRANS reporter, LXRa transactivation
Oxysterols receptor LXR-alpha (Homo sapiens), sequence (Q13133 whole entry, looked up, the tested form may be a part): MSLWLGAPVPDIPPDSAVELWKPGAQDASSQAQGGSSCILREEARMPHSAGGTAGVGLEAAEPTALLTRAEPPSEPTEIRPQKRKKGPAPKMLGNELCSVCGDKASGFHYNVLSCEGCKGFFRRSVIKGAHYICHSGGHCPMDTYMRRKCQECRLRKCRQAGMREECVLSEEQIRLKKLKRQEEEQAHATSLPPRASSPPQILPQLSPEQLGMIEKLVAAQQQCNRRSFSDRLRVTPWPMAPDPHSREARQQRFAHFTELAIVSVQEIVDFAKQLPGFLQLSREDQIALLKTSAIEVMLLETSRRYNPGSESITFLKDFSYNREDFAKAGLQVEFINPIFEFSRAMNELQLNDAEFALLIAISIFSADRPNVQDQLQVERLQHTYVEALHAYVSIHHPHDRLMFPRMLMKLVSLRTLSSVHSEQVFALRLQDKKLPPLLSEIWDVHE
In short: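 Read-out: reporter transcript levels by RT-PCR plus capillary electrophoresis, fluorescence intensity. Transiently transfected HepG2, exogenous NR-GAL4 chimera, GAL4-UAS reporters; 24 h compound exposure. Activity = increase over DMSO negative control.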

[14] = ATG_M_32_TRANS: Attagene TRANS-FACTORIAL HepG2 Assay for M32 Transcription Factor (Internal Marker) (AID 2282984; active = hit-call score of the fitted dose curve at least 0.9, where 1 is the maximum); settings: HepG2 Attagene TRANS M32 internal marker reporter
In short: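 Internal background reporter in transfected HepG2: after 24 h chemical exposure, RNA reverse-transcribed, reporter cDNA amplified, fluorescently labelled and HpaI-cut, then sized by capillary electrophoresis. Gain of signal fitted against DMSO control.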

[15] = biological target: Nuclear receptor subfamily 4 group A member 2 (Homo sapiens) (UniProt P43354); experiment: ATG_NURR1_TRANS: Attagene TRANS-FACTORIAL HepG2 Assay for human Nuclear Receptor Related Protein 1 (NURR1) (AID 2282985; active = hit-call score of the fitted dose curve at least 0.9, where 1 is the maximum); settings: HepG2 Attagene TRANS reporter, mRNA readout
In short: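 Reporter transcript induction, measured by RT-PCR with fluorescent labelling, HpaI digestion and capillary electrophoresis, after 24 hr dosing of human HepG2 cells transiently expressing an exogenous NR-Gal4 fusion with GAL4-UAS-driven reporters; DMSO as baseline.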

[16] = biological target: Steroid hormone receptor ERR1 (Homo sapiens) (UniProt P11474); experiment: ATG_ERRa_TRANS: Attagene TRANS-FACTORIAL HepG2 Assay for human Estrogen-Related Receptor alpha (ERRa) (AID 2282971; active = hit-call score of the fitted dose curve at least 0.9, where 1 is the maximum); settings: HepG2 Attagene TRANS reporter, ERRa transactivation
Steroid hormone receptor ERR1 (Homo sapiens), sequence (P11474 whole entry, looked up, the tested form may be a part): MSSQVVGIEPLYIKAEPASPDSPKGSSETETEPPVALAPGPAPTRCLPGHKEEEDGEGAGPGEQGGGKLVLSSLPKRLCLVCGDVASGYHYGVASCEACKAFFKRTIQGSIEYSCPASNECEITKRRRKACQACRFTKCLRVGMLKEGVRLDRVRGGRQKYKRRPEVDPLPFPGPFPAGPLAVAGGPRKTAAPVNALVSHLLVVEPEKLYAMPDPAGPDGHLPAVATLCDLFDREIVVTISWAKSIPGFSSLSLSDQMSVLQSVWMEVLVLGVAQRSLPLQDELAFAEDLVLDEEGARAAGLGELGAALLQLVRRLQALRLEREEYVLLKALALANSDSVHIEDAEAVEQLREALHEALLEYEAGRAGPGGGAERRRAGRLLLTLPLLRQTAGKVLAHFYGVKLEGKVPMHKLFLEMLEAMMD
In short: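 Transfected HepG2, 24 h dosing, ERRa-Gal4 chimera driving GAL4-UAS reporter. Readout: reporter mRNA via RT-PCR plus capillary electrophoresis (fluorescence). Positive direction vs DMSO control.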

[17] = ATG_GAL4_TRANS: Attagene TRANS-FACTORIAL HepG2 Assay for GAL4 (Internal Marker) (AID 2282976; active = hit-call score of the fitted dose curve at least 0.9, where 1 is the maximum); settings: HepG2 Attagene TRANS GAL4 internal marker reporter
In short: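 RT-PCR/capillary electrophoresis readout of reporter mRNA. HepG2, transient MRTU transfection (GAL4-UAS reporters), 24 h compound exposure. Background-control endpoint, positive direction vs DMSO baseline.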

| Compound | outcome [1] | outcome [2] | outcome [3] | outcome [4] | outcome [5] | outcome [6] | outcome [7] | outcome [8] | outcome [9] | outcome [10] | AC50 [4] | outcome [11] | outcome [12] | outcome [13] | outcome [14] | outcome [15] | outcome [16] | outcome [17] |
| --- | --- | --- | --- | --- | --- | --- | --- | --- | --- | --- | --- | --- | --- | --- | --- | --- | --- | --- |
| CC(C)COC(=O)c1ccccc1 | inactive | inactive | inactive | inactive | inactive | inactive | inactive | inactive | inactive | inactive |  |  |  |  |  |  |  |  |
| CC1=CC(C)C(C=O)C(C)C1 (stereo unspecified) (tested in a mixture with another compound) | inactive | inactive | inactive |  | inactive | inactive | inactive |  | inactive | inactive | 28.8 µM (active) | inactive | inactive | inactive | inactive | inactive |  |  |
| CCOC(=O)C(=O)OCC | inactive | inactive | inactive | inactive |  | inactive |  | inactive |  | inactive |  | inactive |  |  |  |  | inactive | inactive |
| CC(=O)Nc1cc(S(=O)(=O)O)cc2cc(S(=O)(=O)O)c(N=Nc3ccccc3)c(O)c12 | inactive | inactive | inactive | inactive | inactive | inactive | inactive |  | inactive | inactive |  |  |  | inactive | inactive |  |  |  |
| CCn1cc(C(=O)O)c(=O)c2ccc(C)nc21 | inactive | inactive | inactive | inactive |  | inactive |  |  | inactive | inactive |  |  | inactive |  | inactive |  | inactive | inactive |
